For some assays here: Potency and affinity values are given separately. The source made the active and inactive calls. Where a call stands in place of a potency, no number is given. Unless noted, the limit is not given here; nearly all actives have IC50 up to about 0.91 µM.
What follows are compounds tested against Protein kinase 7 (PK7), Plasmodium falciparum 3D7 (PF3D7_0213400) (UniProt Q7YTF7) (assay: inhibition of Plasmodium PK7 catalytic activity – biochemical, TCAMS antimalarial set, Kinase-Glo luminescence (AID 1159587; call rule not given here)). Settings: recombinant PfPK7, Kinase-Glo ATP depletion luminescence.
Chain of Protein kinase 7 (PK7), Plasmodium falciparum 3D7 (PF3D7_0213400) (Q7YTF7 1-343): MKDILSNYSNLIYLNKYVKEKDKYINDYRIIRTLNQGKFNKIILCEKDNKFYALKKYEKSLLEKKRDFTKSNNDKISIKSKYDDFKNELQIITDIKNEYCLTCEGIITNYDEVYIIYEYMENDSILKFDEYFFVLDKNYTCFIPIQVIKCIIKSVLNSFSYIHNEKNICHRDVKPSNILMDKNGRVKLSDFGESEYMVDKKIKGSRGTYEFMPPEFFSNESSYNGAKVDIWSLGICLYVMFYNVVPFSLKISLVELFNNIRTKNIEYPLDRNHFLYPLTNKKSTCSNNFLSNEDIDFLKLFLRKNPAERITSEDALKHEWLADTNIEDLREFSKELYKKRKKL

Compound	outcome
CC(C)(C)C(=O)N1CCN(c2ccc([N+](=O)[O-])c(NC3CC3)c2)CC1	inactive
CCc1c[nH]c2c(N3CCCC3=O)cc(C(=O)N[C@@H](Cc3ccccc3)[C@H](O)CNC(C)(C)c3cccc(OC)c3)cc12	inactive
Cc1ccc2[nH]c(-c3ccc(/C=C/C(=O)NC4CCN(Cc5ccccc5)CC4)cc3)nc2c1C	inactive
Cc1ccc(C(=O)c2oc3ccc4c(C)cc(=O)oc4c3c2C)cc1	inactive
COc1ccc2nccc(C(=O)NC3CCC(CCN4CCc5cc(C#N)ccc5C4)CC3)c2c1 (stereo not given)	inactive
CCC(CO)NCC(O)Cn1c2ccc(Br)cc2c2cc(Br)ccc21 (stereo not given)	inactive
COCn1ncc2cc(-c3cccc(NC(=O)c4csc(NC(C)=O)n4)c3)ccc21	inactive
Cc1ccc(CNC(=O)[C@H](CCCN)Nc2nc(Nc3ccccc3)ncc2C)cc1	inactive
Cc1ccc(C(=O)Cn2nc(-c3ccc(C)c(S(=O)(=O)N4CCCC4)c3)ccc2=O)cc1	inactive
Cc1cc2nc(-c3ccc(/C=C/C(=O)NCc4ccc(Cl)c(Cl)c4)cc3)[nH]c2cc1C	inactive
CC(C)C[C@@H](CNC[C@H](CC(C)C)NC(=O)OC(C)(C)C)NC(=O)OC(C)(C)C	inactive
CCc1nc2ccc(C(=O)OC)nc2n1Cc1ccc2oc(-c3ccccc3N)c(Br)c2c1	inactive
Oc1ccc(C2CNCCc3c2cc(O)c(OCc2ccccc2)c3Cl)cc1 (stereo not given)	inactive
COc1ccccc1C(=O)Nc1cccc(N2CCC(NCc3ccc(-n4cccn4)cc3)CC2)c1	inactive
Fc1ccc(-c2cncc(Nc3ccncc3)n2)cc1	inactive
NC(=O)c1cccc(C(=O)Nc2cccc(-c3csc(-c4nc5ccccc5[nH]4)c3)c2)c1	inactive
O=C(/C=C/c1ccc(C(F)(F)F)cc1)NCCCCCN1CCC(c2c[nH]c3ccccc23)CC1	inactive
CCCOc1cc(OCCC)cc(-c2cc(=O)c3ccccc3[nH]2)c1	inactive
Cc1c(CCC#N)c(NCc2ccccc2)n2c(nc3ccccc32)c1C#N	inactive
CS(=O)(=O)c1ccccc1CNC(=O)c1cccc(-c2ccc(-c3nc4ccc(C(F)(F)F)cc4[nH]3)cc2)c1	inactive

Compound	outcome
CCN(CCCN1CCCCC1)c1cc(C)nc(Nc2ccc(C(C)C)cc2)n1	inactive
CC(C)(C)OC(=O)N[C@@H](Cc1ccccc1)C(=O)Nc1cccc(-c2cccc(NC(=O)[C@H](Cc3ccccc3)NC(=O)OC(C)(C)C)c2)c1	inactive
OC(CNCc1ccccc1OCc1ccccc1)c1cccc(Br)c1 (stereo not given)	inactive
N#Cc1cc([N+](=O)[O-])ccc1-n1nc(C(N)=O)n(Cc2cccc(F)c2)c1=S	inactive
CCC1CN2CCc3c([nH]c4ccccc34)C2CC1CC1=NCCc2c1[nH]c1ccccc21 (stereo not given)	inactive
CC1(C)N=C(N)N=C(N)N1OCCCOc1ccccc1N	inactive
O=C(/C=C/c1ccc(Cl)cc1)NCCCCCN1CCCC(C(=O)Nc2cccc(Cl)c2)C1 (stereo not given)	inactive
COc1ccc(CN2CCC(Oc3cccc(NC(=O)c4ccc(C(F)(F)F)cc4)c3)CC2)cc1	inactive
O=C(Nc1ccc(-c2cccc(-c3nc4ccc(C(F)(F)F)cc4[nH]3)c2)cc1)c1ccncc1	inactive
O=C1CSc2ccc(CNC3CCN(CCc4c(Cl)cnc5ccc(Cl)cc45)CC3)nc2N1	inactive
Cc1ccc(NC(=O)c2nc(N3CCN(c4ccncc4)CC3)ccc2Cl)cc1F	inactive
O=C(/C=C/c1ccc(Cl)c(Cl)c1)NCCCCCN1CCCN(C(=O)Nc2cc(Cl)nc(Cl)c2)CC1	inactive
CCc1cn2c3c(cc(C(=O)N[C@@H](Cc4ccccc4)[C@H](O)CN[C@@H](C)CC)cc13)N(C)S(=O)(=O)CC2	inactive
Cc1cc(NN=Cc2ccccn2)c2cc(F)ccc2n1	inactive
CC(=O)Nc1nc(C(=O)Nc2ccc(-c3cccc(-c4nc5ccc(F)cc5[nH]4)c3)cc2)cs1	inactive
CCOc1ccc(C(=O)N2CCOC(CCN3CCC(c4ccccc4)CC3)(c3ccc(Cl)c(Cl)c3)C2)cc1 (stereo not given)	inactive
CN(C(=O)c1ccc(Br)cc1)c1ccccc1[N+](=O)[O-]	inactive
CCCn1c(Sc2ccc(C#N)c([N+](=O)[O-])c2)nnc1-c1ccc(Cl)cc1	inactive
FC(F)(F)c1cccc(Nc2nc3nonc3nc2NC2C3CC4CC(C3)CC2C4)c1 (stereo not given)	inactive
O=C(Cc1cnc[nH]1)Nc1cccc(-c2ccc(-c3nc4ccc(C(F)(F)F)cc4[nH]3)cc2)c1	inactive

What follows are compounds tested against Calcium-dependent protein kinase 4 (Plasmodium falciparum (isolate 3D7)) (UniProt Q8IBS5) (assay: PfCDPK4 kinase inhibitors, biochemical, TCAMS library (AID 1159588)). Settings: recombinant PfCDPK4, Kinase-Glo ATP depletion luminescence.
Chain of Calcium-dependent protein kinase 4 (Plasmodium falciparum (isolate 3D7)) (Q8IBS5 whole entry, looked up): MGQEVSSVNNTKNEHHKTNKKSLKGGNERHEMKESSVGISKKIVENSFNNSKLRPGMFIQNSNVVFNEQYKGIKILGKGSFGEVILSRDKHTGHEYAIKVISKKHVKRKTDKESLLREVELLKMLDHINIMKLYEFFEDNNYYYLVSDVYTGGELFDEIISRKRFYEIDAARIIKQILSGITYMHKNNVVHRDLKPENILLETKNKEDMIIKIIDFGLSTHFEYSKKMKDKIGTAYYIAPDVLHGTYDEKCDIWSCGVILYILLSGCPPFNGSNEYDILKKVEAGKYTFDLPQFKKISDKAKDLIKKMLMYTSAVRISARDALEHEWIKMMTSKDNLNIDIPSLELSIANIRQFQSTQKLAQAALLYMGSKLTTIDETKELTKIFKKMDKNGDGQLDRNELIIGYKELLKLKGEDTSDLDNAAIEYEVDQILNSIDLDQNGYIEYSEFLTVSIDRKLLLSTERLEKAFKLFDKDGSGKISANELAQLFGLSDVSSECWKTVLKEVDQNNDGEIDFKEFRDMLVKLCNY

Compound	outcome
CC(C)(C)C(=O)N1CCN(c2ccc([N+](=O)[O-])c(NC3CC3)c2)CC1	inactive
CCc1c[nH]c2c(N3CCCC3=O)cc(C(=O)N[C@@H](Cc3ccccc3)[C@H](O)CNC(C)(C)c3cccc(OC)c3)cc12	inactive
Cc1ccc2[nH]c(-c3ccc(/C=C/C(=O)NC4CCN(Cc5ccccc5)CC4)cc3)nc2c1C	inactive
Cc1ccc(C(=O)c2oc3ccc4c(C)cc(=O)oc4c3c2C)cc1	inactive
COc1ccc2nccc(C(=O)NC3CCC(CCN4CCc5cc(C#N)ccc5C4)CC3)c2c1 (stereo not given)	inactive
CCC(CO)NCC(O)Cn1c2ccc(Br)cc2c2cc(Br)ccc21 (stereo not given)	inactive
COCn1ncc2cc(-c3cccc(NC(=O)c4csc(NC(C)=O)n4)c3)ccc21	inactive
Cc1ccc(CNC(=O)[C@H](CCCN)Nc2nc(Nc3ccccc3)ncc2C)cc1	inactive
Cc1ccc(C(=O)Cn2nc(-c3ccc(C)c(S(=O)(=O)N4CCCC4)c3)ccc2=O)cc1	inactive
Cc1cc2nc(-c3ccc(/C=C/C(=O)NCc4ccc(Cl)c(Cl)c4)cc3)[nH]c2cc1C	inactive
CC(C)C[C@@H](CNC[C@H](CC(C)C)NC(=O)OC(C)(C)C)NC(=O)OC(C)(C)C	inactive
CCc1nc2ccc(C(=O)OC)nc2n1Cc1ccc2oc(-c3ccccc3N)c(Br)c2c1	inactive
Oc1ccc(C2CNCCc3c2cc(O)c(OCc2ccccc2)c3Cl)cc1 (stereo not given)	inactive
COc1ccccc1C(=O)Nc1cccc(N2CCC(NCc3ccc(-n4cccn4)cc3)CC2)c1	inactive
Fc1ccc(-c2cncc(Nc3ccncc3)n2)cc1	inactive
NC(=O)c1cccc(C(=O)Nc2cccc(-c3csc(-c4nc5ccccc5[nH]4)c3)c2)c1	inactive
O=C(/C=C/c1ccc(C(F)(F)F)cc1)NCCCCCN1CCC(c2c[nH]c3ccccc23)CC1	inactive
CCCOc1cc(OCCC)cc(-c2cc(=O)c3ccccc3[nH]2)c1	inactive
Cc1c(CCC#N)c(NCc2ccccc2)n2c(nc3ccccc32)c1C#N	inactive
CS(=O)(=O)c1ccccc1CNC(=O)c1cccc(-c2ccc(-c3nc4ccc(C(F)(F)F)cc4[nH]3)cc2)c1	inactive

Compound	outcome
CCN(CCCN1CCCCC1)c1cc(C)nc(Nc2ccc(C(C)C)cc2)n1	inactive
CC(C)(C)OC(=O)N[C@@H](Cc1ccccc1)C(=O)Nc1cccc(-c2cccc(NC(=O)[C@H](Cc3ccccc3)NC(=O)OC(C)(C)C)c2)c1	inactive
OC(CNCc1ccccc1OCc1ccccc1)c1cccc(Br)c1 (stereo not given)	inactive
N#Cc1cc([N+](=O)[O-])ccc1-n1nc(C(N)=O)n(Cc2cccc(F)c2)c1=S	inactive
CCC1CN2CCc3c([nH]c4ccccc34)C2CC1CC1=NCCc2c1[nH]c1ccccc21 (stereo not given)	inactive
CC1(C)N=C(N)N=C(N)N1OCCCOc1ccccc1N	inactive
O=C(/C=C/c1ccc(Cl)cc1)NCCCCCN1CCCC(C(=O)Nc2cccc(Cl)c2)C1 (stereo not given)	inactive
COc1ccc(CN2CCC(Oc3cccc(NC(=O)c4ccc(C(F)(F)F)cc4)c3)CC2)cc1	inactive
O=C(Nc1ccc(-c2cccc(-c3nc4ccc(C(F)(F)F)cc4[nH]3)c2)cc1)c1ccncc1	inactive
O=C1CSc2ccc(CNC3CCN(CCc4c(Cl)cnc5ccc(Cl)cc45)CC3)nc2N1	inactive
Cc1ccc(NC(=O)c2nc(N3CCN(c4ccncc4)CC3)ccc2Cl)cc1F	inactive
O=C(/C=C/c1ccc(Cl)c(Cl)c1)NCCCCCN1CCCN(C(=O)Nc2cc(Cl)nc(Cl)c2)CC1	inactive
CCc1cn2c3c(cc(C(=O)N[C@@H](Cc4ccccc4)[C@H](O)CN[C@@H](C)CC)cc13)N(C)S(=O)(=O)CC2	inactive
Cc1cc(NN=Cc2ccccn2)c2cc(F)ccc2n1	inactive
CC(=O)Nc1nc(C(=O)Nc2ccc(-c3cccc(-c4nc5ccc(F)cc5[nH]4)c3)cc2)cs1	inactive
CCOc1ccc(C(=O)N2CCOC(CCN3CCC(c4ccccc4)CC3)(c3ccc(Cl)c(Cl)c3)C2)cc1 (stereo not given)	inactive
CN(C(=O)c1ccc(Br)cc1)c1ccccc1[N+](=O)[O-]	inactive
CCCn1c(Sc2ccc(C#N)c([N+](=O)[O-])c2)nnc1-c1ccc(Cl)cc1	inactive
FC(F)(F)c1cccc(Nc2nc3nonc3nc2NC2C3CC4CC(C3)CC2C4)c1 (stereo not given)	inactive
O=C(Cc1cnc[nH]1)Nc1cccc(-c2ccc(-c3nc4ccc(C(F)(F)F)cc4[nH]3)cc2)c1	inactive

— PubChem BioAssay
